According to PubChem BioAssay (NCI):
This is part of a sample that, as a whole, favours compounds with a hit. Of some 83,000 tested, about 20% had one in any assay.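 Single-concentration screen, 48 h exposure, 96-well plates. Endpoint: percent growth. Below 10 = active.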 Unmarked numbers belong to inactive results. Active and inactive are the calls of the source.

Columns and labels:
Assay in all cases: NCI-60 one-dose screen, 48 h (100 = growth as untreated, 0 = no growth, -100 = all killed)
Settings in all cases: 10 µM unless noted
[1] = tested on: SR leukemia
[2] = tested on: RPMI-8226 leukemia
[3] = tested on: OVCAR-8 ovarian
[4] = tested on: OVCAR-5 ovarian
[5] = tested on: OVCAR-4 ovarian
[6] = tested on: SK-OV-3 ovarian
[7] = tested on: IGROV1 ovarian
[8] = tested on: HS 578T breast
[9] = tested on: NCI/ADR-RES ovarian

SMILES | growth [1] | growth [2] | growth [3] | growth [4] | growth [5] | growth [6] | growth [7] | growth [8] | growth [9]
CCOC(=O)C(=O)/C(=C\c1ccc(Cl)cc1)C(=O)N1C(=S)NC(=O)C1CC(C)C (configuration not stated) | 105% | 93.2% | 103% | 98.6% | 98.2% | 108% | 95.2% | 106% | 101%
CC1(C)CC[C@]23CC[C@]4(C)[C@H](CC[C@@H]5[C@@]6(C)CCCN(CO)C(C)(C)[C@@H]6CC[C@]54C)[C@H]2[C@H]1OC3 | 1.43% (active) | 21.8% | 101% | 95.9% | 85.6% | 118% | 69% | 91.3% | 101%
COc1ccc(-n2c(/C=C3\C(=O)Nc4ccccc43)ccc2CO)cc1 | 105% | 94.6% | 102% | 107% | 92.6% | 105% | 98.5% | 106% | 102%
N#Cc1cn(Cc2ccc(Cl)cc2Cl)c(C(=O)c2ccc(Br)cc2)c1N | 99.5% | 111% | 84.5% | 92% | 100% | 90.4% | 97.3% | 90% | 88.8%
COc1ccc2[nH]cc(-c3csc4nc(-c5ccccc5)cn34)c2c1 | 20.1% | 5.78% (active) | 24.1% | 46.2% | 56.5% | 16.1% | 41.6% | -3.7% (active) | 5.97% (active)
C=CC(=O)N1CC=C(c2cc3c(N[C@H](C)c4ccccc4)ncnc3[nH]2)CC1 | 66.7% | 85.8% | 85.8% | 37.5% | 71.9% | 47.4% | 6.95% (active) | 39.9% | 89.5%
Nc1ncc(-c2ccc(NS(=O)(=O)c3ccc(Cl)c(Cl)c3)cc2)[nH]1 | 76.6% | 59.1% | 92.9% | 90.4% | 93.9% | 94.5% | 88.8% | 79.5% | 98.3%
Cc1ccc2c(c1)C(=O)/C(=C/c1cccc(F)c1)S2 | 101% | 84.6% | 103% | 105% | 99.7% | 99% | 97.7% | 104% | 109%
Cc1ccc2sc3c(c2c1)OC(N)=C(C#N)C3c1cccc(F)c1 (configuration not stated) | 9.55% (active) | 14.4% | 4.8% (active) | 14.4% | 20.3% | 22.5% | 18.8% | 5.7% (active) | 5.79% (active)
Clc1cccc(/C=N/Nc2nc(N/N=C/c3cccc(Cl)c3Cl)nc(N3CCCCC3)n2)c1Cl | 33.4% | 93.4% | 72.9% | 94% | 71.5% | 105% | 79.6% | 85% | 67.4%
C[C@@H]1C[C@H]2C(=O)O[C@@H](C)C(NC(=O)[C@H](Cc3cc(F)cc(F)c3)NC(=O)Nc3ccc(Cl)cc3F)C(=O)N3CCC[C@H]3C(=O)N3CCCC[C@H]3C(=O)N[C@@H](CO)C(=O)N2C1 (some centres not stated) | 31.2% | 14.9% | 21.9% | 35.3% | 22.6% | 22.1% | 47.9% | 33.4% | 47.5%
CNC(=O)c1cc(-n2ccc3cc(NC(=O)Nc4ccc(N5CCOCC5)c(C(F)(F)F)c4)ccc32)ccn1 | 9.16% (active) | -26.7% (active) | 60.6% | 65.1% | 40.6% | 102% | 32.3% | 32.2% | 47.9%
Cc1cc2ncc(-c3cc4ccccc4c(N4CCN(C)CC4)n3)nc2cc1C | -39.9% (active) | -12.2% (active) | 67.9% | 31.9% | 37.6% | 87.5% | 42.3% | 61.9% | 40.2%
CCNC(=O)N1CCc2cc(OC)c(OCCc3ccc(OC)nc3)cc2C1c1ccc(C)cc1C (configuration not stated) | 7.67% (active) | 9.18% (active) | 15.5% | 31.4% | 52.5% | 54% | 17.2% | -2.81% (active) | 7.35% (active)
CCNC(=O)N1CCc2cc(OC)c(OCCc3ccc(OC)cc3)cc2C1c1ccc([N+](=O)[O-])cc1C (configuration not stated) | 8.11% (active) | 20.7% | 29.1% | 40.4% | 54% | 51.4% | 24.9% | 0.838% (active) | 12.2%
O=C1/C(=C/C=C/c2ccco2)SC(=S)N1C1CCCCC1 | 82.2% | 100% | 97.4% | 94% | 95.3% | 104% | 101% | 101% | 99%
Cc1cc(C)c2sc(=O)n(Cc3nnc(SCCC(=O)O)o3)c2n1 | 79.2% | 99.8% | 104% | 99.4% | 108% | 105% | 102% | 103% | 102%
COc1cc(-c2nc3sccn3c2-c2ccnc(S(C)(=O)=O)n2)ccc1F | 86.3% | 91.9% | 98.3% | 98.3% | 98.2% | 113% | 98.1% | 101% | 95.7%
O=C(O)c1cn(C2CC2)c2cc(N3CCN(C(=O)CN4C(=O)CSC4=O)CC3)c(F)cc2c1=O | 99.3% | 126% | 105% | 99% | 86.4% | 113% | 82.6% | 97.7% | 108%
O=S(=O)(NC1c2ccccc2C[C@H]1O)c1ccc(Cl)cc1Cl (some centres not stated) | 87.2% | 107% | 98.4% | 102% | 97.4% | 97.3% | 99.2% | 93.7% | 99.5%
COc1ccc(-c2nc3cc(Cl)c(Cl)cc3n2CC(=O)N=Nc2c(O)[nH]c3ccc(OC)cc23)cc1 | 60.6% | 55.1% | 74.5% | 49.7% | 40.4% | 86.2% | 29.5% | 47.7% | 30.9%
CNC(=O)c1cc(Oc2ccc3nc(NC(=O)c4ccc(N5CCOCC5)c(C(F)(F)F)c4)sc3c2)ccn1 | 53.2% | 47.5% | 56.2% | 99% | 61.5% | 102% | 88.7% | 69.6% | 70%
COc1cc(OC)c(S(N)(=O)=O)cc1C(=O)/C=C/c1ccc(C)cc1 | 5.66% (active) | 18.5% | 31.7% | 13.4% | 53.1% | 37.6% | 25.3% | 21.3% | 37%
O=C(Cn1c(-c2ccccc2)nc2cc(Cl)c(Cl)cc21)N=Nc1c(O)[nH]c2ccc(Cl)cc12 | 67.9% | 59% | 83.5% | 80.5% | 77.9% | 85.6% | 87.9% | 81.3% | 72.3%
Cc1ccc(N2C(=O)/C(=C/C=C/c3ccco3)SC2=S)cc1 | 56.6% | 75.3% | 99.2% | 103% | 92.4% | 107% | 103% | 96.2% | 97.6%
CCNC(=O)N1CCc2cc(OC)c(OCCc3ccc(OC)cc3)cc2C1c1ccc(OC)cc1C (configuration not stated) | 4.44% (active) | 13.6% | 27.6% | 35.9% | 50.3% | 45.9% | 27.8% | 1.32% (active) | 12.3%
Cc1ccc(-n2cc(/C=N/NC(=O)c3ccncc3)c(-c3ccc(S(C)(=O)=O)cc3)n2)cc1 | 63.5% | 96.5% | 98.7% | 103% | 102% | 96.1% | 77.8% | 90.3% | 51.7%
N#Cc1cccc(/C(N)=N/C(N)=N/c2nc3ccccc3s2)c1 | 26.2% | 8.74% (active) | 35% | 62.3% | 91.7% | 41.6% | 36.6% | 23% | 14.3%
